Drawing on PubChem BioAssay AID686979 (National Center for Advancing Translational Sciences (NCATS), 2013), this text covers Potency for 100 molecules.

Molecules are shown by their SMILES. Several values for one entry are separate records, joined by “and”; a condition that tells them apart may be missing. Equal values may be shown once. Hit rate of the full screen: of about 420,000 compounds, about 50,000 (12%) were called active. Not shown: some 26% with an inconclusive outcome. Calls follow the shape of the dose curve; as a rule, active = well fitted inhibition curve with a large enough effect; inconclusive = small, poorly fitted or top-dose-only effect; inactive = flat fitted curve, though single readings scatter. The entries come from a sample that favours actives as a whole. Entries that show only a call come without a potency.
Potency is read from the fitted curve at half-maximal effect.

The nature of this assay: qHTS for Inhibitors of human tyrosyl-DNA phosphodiesterase 1 (TDP1): qHTS in cells in presence of CPT. Also: nearly all actives have a fitted effect of over 55% in size. The conditions noted are these: chicken DT40 Tdp1-/-;hTDP1 cells + 20 nM CPT, ATP luminescence, 48 h; series mostly up to 46.2 µM. In a few lines: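 Cell growth measured by CellTiter-Glo luminescence after a minimum 48 h, 37 C compound exposure with 20 nM CPT in Tdp1-knockout DT40 cells stably expressing hTDP1, seeded 400/well; qHTS titration format.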
For the molecule `O=C(Nc1ccccc1C(=O)N1CCCCCC1)c1ccccc1Cl`, the Potency entry is “inactive”. With `COC(=O)CCCCC1=CCC2C(=O)C=C(O)C2C1` (stereo not given) the entry was “inactive”; with `CCN1C(=NCC(C)C)N[C@@H](CCc2ccccc2)[C@H](C(=O)NCC(C)C)[C@H]1C`, 13 µM (active). With `CCC(C(=O)Nc1ccc2c(c1)OCCO2)c1ccccc1` (stereo not given) the entry was “inactive”.

On to `CC(C)CC(=O)c1c[nH]c(C(=O)NCc2ccccc2)c1`, for which the Potency result is “inactive”. With `Cn1cnc(S(=O)(=O)Nc2ccc3c(c2)OCCO3)c1` the entry was “inactive”; with `CCc1ccnc(NS(=O)(=O)c2ccc3c(c2)OCCO3)c1`, “inactive”; with `COc1ccc(NC(=O)c2sc3nc(-c4cc5cccc(OC)c5oc4=O)[nH]c(=O)c3c2C)cc1`, “inactive”. With `Cc1noc(C)c1CSCC(=O)Nc1nc2ccc(Oc3ccccc3)cc2s1` the entry was “inactive”; with `COc1cccc(-c2ccc(SCC(=O)N3CCN(c4ccccc4)CC3)nn2)c1`, 16.4 µM (active).

In the case of `O=C(CN1CCSCC1)N/N=C/c1ccc(F)cc1F`, the Potency result is “inactive”. With `Cc1cc(C)cc(Oc2c(C(F)(F)F)oc3cc(OCC(=O)O)ccc3c2=O)c1` the entry was “inactive”; with `CC(C)CCNC(=O)CC1C(=O)N(Cc2ccccc2)C(C)c2nc3ccccc3n21` (stereo not given), “inactive”. Under `CC(=O)NCCn1c(SCC(=O)Nc2ccc(C)cc2)nc2ccccc2c1=O` stands “inactive”.

For the molecule `Cc1cc(C)c(NC(=O)CSc2nc3ccncc3[nH]2)c(C)c1`, the Potency entry was “inactive”. Under `CCOc1ccc(CC(=O)NC2CCN(Cc3ccccc3)CC2)cc1` stands “inactive”. Regarding `O=C(OCC(=O)N1CCN(C(=O)c2ccco2)CC1)c1c(Cl)cccc1Cl`, the Potency result was “inactive”.

For the molecule `COc1cc(NC(=O)Cn2nc(-c3ccc(C)c(C)c3)ccc2=O)cc(OC)c1`, the Potency was 20.6 µM (active). On to `COc1ccccc1NC(=O)COC(=O)c1ccccc1SCC(=O)N1CCCC1`, for which the Potency result is “inactive”. In the case of `O=C1C=CN2CCCC2CC1` (stereo not given), the Potency was 16.4 µM (active). Turning to `COCCNc1ncnc2ccc(-c3cccnc3)cc12`, the Potency is 14.6 µM (active). As for `Cn1cnc([N+](=O)[O-])c1Nc1ccccc1O`, the Potency result is “inactive”. With `O=C(NC1CCN(S(=O)(=O)c2ccc(F)cc2)CC1)c1ccccc1` the entry was “inactive”; with `Clc1cccc[n+]1CCCC[n+]1ccccc1Cl`, “inactive”; with `O=[N+]([O-])c1ccc(C=NN=Cc2ccc([N+](=O)[O-])cc2)cc1`, “inactive”. Under `COc1cccc(NC(=S)NC(=O)c2c(Cl)c(C)nn2C)c1` stands “inactive”; under `O=C(c1ccc2c(c1)OCO2)N1CCN(C(=O)c2ccco2)CC1`, “inactive”. For `CNC(=O)c1ccc(NC(=O)c2cccc(C(F)(F)F)c2)cc1`, the Potency entry is “inactive”. Regarding `Cc1n[nH]c(C)c1S(=O)(=O)N1CCCC(C(=O)Nc2ccc(Br)cc2)C1` (stereo not given), the Potency entry is “inactive”. Regarding `CN(C)S(=O)(=O)c1ccc(N2CCCC2=O)c([N+](=O)[O-])c1`, the Potency result was “inactive”.

Regarding `C=CS(=O)c1sc(Cl)c(N2CCOCC2)c1[N+](=O)[O-]` (stereo not given), the Potency is 0.731 µM (active). Under `CN1CCC(N(C)C(=O)c2ccc(Cl)c(S(=O)(=O)Nc3ccc(Cl)cc3)c2)CC1` stands “inactive”; under `COc1ccc(N2CCN(C(=O)C3CCN(S(=O)(=O)c4ccc(C)cc4)CC3)CC2)cc1`, “inactive”. With `O=C(COC(=O)COc1cc(Cl)c(Cl)cc1Cl)NC1CC1` the entry was “inactive”; with `Cc1ccc(C(C)C)c(OCCSc2nc3ccccc3n2CC(=O)O)c1`, “inactive”. For `O=C(COC(=O)c1ccncc1)Nc1ccc2c(c1)OCO2`, the Potency result is “inactive”. Under `CC(=O)N1CCC2(CC1)CCN(c1ccncc1)CC2` stands “inactive”; under `O=C(CN1C(=O)C2C3C=CC(C3)C2C1=O)NCC1COc2ccccc2O1` (stereo not given), “inactive”; under `CCN(CC)C(=O)CSc1nc2ccccc2n1CC(=O)N1CCN(c2ccccc2OC)CC1`, “inactive”. In the case of `COCCOC1CCN(C(=O)c2ccc(OC)c(OC3CCN(C(C)C)CC3)c2)CC1`, the Potency entry is “inactive”. With `Cc1ccc(-c2n[nH]c(=S)n2/N=C/c2cc3c(cc2[N+](=O)[O-])OCO3)cc1` the entry was “inactive”; with `COc1ccc(C(=O)NCC(=O)N/N=C/c2ccc([N+](=O)[O-])s2)cc1OC`, 20.6 µM (active). For `Cc1ccccc1NC(=O)Cn1c(=O)n(CCCCC(=O)NCc2ccccc2Cl)c(=O)c2ccccc21`, the Potency result was “inactive”.

For the molecule `O=C(CN1C2=NCCN2c2ccccc21)c1cccs1`, the Potency result is “inactive”. Under `COc1ccc(Cn2c(=S)[nH]c3cc(C(=O)NCCCN4CCOCC4)ccc3c2=O)cc1` stands “inactive”; under `O=C(CN1CCN(c2ccc(Cl)cc2)CC1)c1ccccc1`, “inactive”; under `COc1cccc(NC(=O)COC(=O)/C=C/c2ccco2)c1`, “inactive”. Under `CC1(C)Cc2ccccc2-c2[nH]c(=S)[nH]c(=O)c21` stands “inactive”; under `CCn1c(/C=C/c2ccc([N+](=O)[O-])o2)nc2ccccc2c1=O`, 1.3 µM (active); under `CCC(C)(C(=O)Nc1ccccc1C)N(C(=O)CNC(C)=O)c1ccc(C)cc1` (stereo not given), “inactive”. `CCCCNC(=O)CSc1nc2n[nH]c(C)c2c(=N)n1-c1cccc(Cl)c1C`: the Potency is 16.4 µM (active) and 11.6 µM (active).

For the molecule `CCCCN(CCCC)CCCNC(=O)CN1C(=O)COc2ccc(S(=O)(=O)N3CCC(C)CC3)cc21`, the Potency was 18.4 µM (active). Take `O=Cc1c(Cl)cccc1Cl`: the Potency result is “inactive”. `CCOC(=O)c1c(S(=O)(=O)Nc2ccc(CN3CCC(C)CC3)cc2)c(C)n(C)c1C`: the Potency entry is “inactive”.

For `CCc1ccccc1NC(=O)c1ccc2c(c1)CCN2S(C)(=O)=O`, the Potency result was “inactive”. Under `CCCC(=O)Nc1nc2ccc(NC(=O)c3cccnc3)cc2s1` stands 9.2 µM (active); under `CCOC(=O)C1CCN(S(=O)(=O)c2ccc3c(c2)N(C(C)=O)CCO3)CC1`, “inactive”; under `Cc1ccc(C(=O)NCC(=O)OCc2nnc(-c3ccccc3)o2)cc1`, “inactive”. For the molecule `COc1cc(C#Cc2ccc3cc(CCCO)oc(=O)c3c2)cc(OC)c1`, the Potency is 0.651 µM (active). Turning to `CCCCc1cc(=O)oc2c(C)c(OCC(=O)N3CCC(C(N)=O)CC3)ccc12`, the Potency result is “inactive”. For the molecule `N#Cc1c(NC(=O)C2CCCO2)sc2c1CCCCC2` (stereo not given), the Potency entry is “inactive”. Under `COc1ccccc1CNC(=O)CCn1c(=O)c2ccccc2n(CC(=O)Nc2ccc(Br)cc2F)c1=O` stands 23.1 µM (active); under `COc1ccc(CCC(=O)c2ccc(OC)cc2)cc1`, “inactive”; under `Cc1nn(-c2ccccc2)c(Cl)c1/C=N/NC(=O)c1nn(C)cc1[N+](=O)[O-]`, “inactive”. On to `O=C(CCc1nnc2ccc(NCc3ccccc3Cl)nn12)NCC1CCN(C2CCCC2)C1` (stereo not given), for which the Potency result was “inactive”. With `O=C(O)CCCCC(=O)O`, the Potency result was “inactive”. Turning to `Cc1ccc(O)c(-c2cc(C(=O)NCc3ccccc3)[nH]n2)c1`, the Potency entry is “inactive”. With `CC(NC(=S)Nc1ccccc1)C(c1cccs1)N1CCOCC1` (stereo not given) the entry was “inactive”. On to `O=C(c1ccc(S(=O)(=O)c2ccccc2)cc1)N1CCCCCC1`, for which the Potency entry is “inactive”. Under `CC1(C)NC(=O)N(CC(=O)Nc2ccc(-c3ccccc3)cc2)C1=O` stands “inactive”; under `Cc1ccc(NC(=O)CN(C)C(=O)c2ccc(Cl)c(S(=O)(=O)NCc3ccco3)c2)cc1`, “inactive”. Under `CCCCN(CC)CCCNC(=O)c1nn(C)c2c1CSc1ccccc1-2` stands 25.9 µM (active); under `Cc1ccc(CC2C(=O)N(c3ccc(F)cc3)C(=O)C2C)cc1` (stereo not given), “inactive”. Under `Cc1cc(C)cc(OCC(=O)OCC(=O)NC2CCCC2)c1` stands “inactive”; under `Cc1ccc(-c2csc(NNC(=O)c3ccccc3)n2)cc1`, 4.11 µM (active). As to `Cc1nc2c(-c3ccccc3)c(C)[nH]n2c(=O)c1Cl`, the Potency entry is “inactive”.

Consider `CC(=O)N1CCN(CC(C)(C)NS(=O)(=O)c2ccc(C)cc2)CC1`, for which the Potency entry is “inactive”. For `O=C(O)CN(Cc1ccco1)S(=O)(=O)c1ccc(F)cc1`, the Potency entry was “inactive”.

Regarding `Cc1cc(C)cc(NC(=O)C(c2ccccc2)N2CCN(CC(=O)N3CCCC3)CC2)c1` (stereo not given), the Potency result was “inactive”.

`COc1cc(-c2noc(C3CCCN(S(=O)(=O)c4cccc(Cl)c4)C3)n2)cc(OC)c1OC` (stereo not given): the Potency is 12.6 µM (active).

For the molecule `Cc1ccc(S(=O)(=O)N2CCC(C(=O)NCC3CCCO3)CC2)cc1` (stereo not given), the Potency entry was “inactive”.

For the molecule `Cc1ccc(NC(=O)NCC(c2cccnc2)N2CCOCC2)cc1` (stereo not given), the Potency entry is “inactive”. With `Cn1cnnc1SCC(=O)Nc1ccc(N2CCOCC2)cc1` the entry was “inactive”; with `CCOc1cc(/C=C(\C#N)C(=O)Nc2ccccc2C)ccc1OCc1cc(=O)n2nc(CC)sc2n1`, “inactive”; with `COc1ccccc1CN1CCNC(=O)C1CC(=O)N(C)CC1CCOCC1` (stereo not given), “inactive”. `O=C(NCCN1CCOCC1)c1cc(-c2cccs2)nc2ccccc12`: the Potency entry is “inactive”.

As to `COc1ccccc1CNC(=O)CCCCn1c(=O)c2ccccc2n(CC(=O)Nc2cc(Cl)ccc2C)c1=O`, the Potency is 18.4 µM (active). For the molecule `COc1ccc(OC)c(S(=O)(=O)n2c([N+](=O)[O-])cnc2C)c1`, the Potency result is “inactive”. `CC(NCCc1ccc(S(N)(=O)=O)cc1)C(=O)NCc1ccccc1` (stereo not given): the Potency result was “inactive”.

Take `N#Cc1ccc(CN2CCCC3(CCN(C(=O)c4ccco4)CC3)C2)cc1`: the Potency result was “inactive”.

As for `O=S1(=O)CCOC[C@H](Cc2ccccc2)N1Cc1ccccc1Br`, the Potency result is “inactive”. Turning to `COc1cc2ccccc2cc1C(=O)Nc1nc(C)c(C(C)=O)s1`, the Potency result is “inactive”.

For `CCOC(=O)c1cccc(NS(=O)(=O)c2cc(-c3cnc(C)o3)ccc2OC)c1`, the Potency was 10.3 µM (active). Consider `C/C(COc1ccccc1)=N\NC(=O)c1nnn(-c2nonc2N)c1-c1ccc(C)cc1`, for which the Potency entry is “inactive”.

On to `Cc1cc(=O)n(CC(=O)Nc2cccc([N+](=O)[O-])c2)c(-n2nc(C)cc2C)n1`, for which the Potency was 20.6 µM (active).

As to `CN(CC(=O)NCc1ccc(Cl)cc1)S(=O)(=O)c1cccs1`, the Potency result was “inactive”. For the molecule `COc1ccc(CCNC(=S)N2CCN(S(=O)(=O)c3ccc(F)cc3)CC2)cc1`, the Potency entry was “inactive”. As to `NC(CSC1(c2ccccc2)c2ccccc2-c2ccccc21)C(=O)O` (stereo not given), the Potency entry is “inactive”. Regarding `C=C(C)c1cccc(C(C)(C)NC(=O)NCCN(CC)CC)c1`, the Potency entry is “inactive”. Under `CCO[C@H]1OC(C(=O)NCc2ccccc2)=C[C@@H](c2coc3ccccc3c2=O)[C@@H]1CCCO` stands 23.1 µM (active).
